Source: PubChem BioAssay
The list is not random: actives were taken first. Their share in the collection is about 2.8%.
POLB inh = qHTS Assay for Inhibitors of DNA Polymerase Beta; P06746; Pol beta primer extension/strand displacement, fluorescence kinetic; Potency, µM (titrated, usually from 114 µM), usual class: inhibitors; 340,000 tested, 1.3% active; AID 485314, 2010
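Reaction started by 50 nM substrate onto compound-treated Pol beta (10 nM, 15 min preincubation, room temperature); plates read at 0 min and 10 min. Normalized concentration-effect data fitted by four-parameter Hill equation.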
Pol eta inh = qHTS for Inhibitors of Polymerase Eta; recombinant Pol eta, fluorescent DNA replication assay; Potency, µM (doses to about 114 µM), most hits filed as inhibitors; 390,000 tested, 1.2% active
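Pol eta (10 nM) was preincubated with compounds for 15 min at room temperature, after which fluorescent replication substrate (50 nM final) was added to start the reaction. Fluorescence was read kinetically at 0 and 10 min.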
FEN1 inhibitor = qHTS Assay for the Inhibitors of Human Flap endonuclease 1 (FEN1); P39748; Recombinant FEN1 flap cleavage, fluorescence, 15 min; Potency, µM (top dose mostly 114 µM), hits mostly inhibitors; 390,000 tested, 0.35% active; AID 588795, 2011; also: nearly all actives have a fitted effect of over 65% in size
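Steps: FEN1 (10 nM) dispensed; compound added by pin tool; 15 min at room temperature; substrate added to 50 nM final; reads at 0 min and 15 min; data normalized and fitted (four-parameter Hill).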
PI5P4K alpha inh = qHTS for Inhibitors of phosphatidylinositol 5-phosphate 4-kinase (PI5P4K); AID 652105, 2013; 330,000 tested, 1.2% active; Phosphatidylinositol 5-phosphate 4-kinase type-2 alpha (Homo sapiens), P48426; max response, %; PI5P4Kalpha enzyme, ADP-Glo luminescence, 60 min; hits give low values; active = max response of -50% or lower; inconclusive = between -30% and -50%; inactive = -30% or higher; also: value at the top dose of about 77 µM
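Human PI5P4Kalpha with substrate in 0.038 M HEPES pH 7.4, 0.28 mM EGTA, 0.1% CHAPS, 5% DMSO; reaction started with 5 microM ATP (final), 60 min at room temperature. ADP formed read by ADP-Glo luminescence.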
POLI inh = qHTS for Inhibitors of Polymerase Iota | Potency, µM (series often up to 115 µM), hits mostly inhibitors | 390,000 tested, 1% active | Pol iota fluorescent replication assay, 10 min
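Pol iota at 10 nM preincubated 15 min with compounds at room temperature; reaction started with fluorescent substrate, 50 nM final. Fluorescence read kinetically at 0 and 10 min; buffer-only wells as negative control.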
Pol kappa inh = qHTS for Inhibitors of Polymerase Kappa; purified Pol kappa, fluorescent DNA synthesis assay, 10 min; 400,000 tested, 0.53% active; Potency, µM (series often up to 107 µM), hits mostly inhibitors
Target sequence (Q9UBT6 whole entry, looked up): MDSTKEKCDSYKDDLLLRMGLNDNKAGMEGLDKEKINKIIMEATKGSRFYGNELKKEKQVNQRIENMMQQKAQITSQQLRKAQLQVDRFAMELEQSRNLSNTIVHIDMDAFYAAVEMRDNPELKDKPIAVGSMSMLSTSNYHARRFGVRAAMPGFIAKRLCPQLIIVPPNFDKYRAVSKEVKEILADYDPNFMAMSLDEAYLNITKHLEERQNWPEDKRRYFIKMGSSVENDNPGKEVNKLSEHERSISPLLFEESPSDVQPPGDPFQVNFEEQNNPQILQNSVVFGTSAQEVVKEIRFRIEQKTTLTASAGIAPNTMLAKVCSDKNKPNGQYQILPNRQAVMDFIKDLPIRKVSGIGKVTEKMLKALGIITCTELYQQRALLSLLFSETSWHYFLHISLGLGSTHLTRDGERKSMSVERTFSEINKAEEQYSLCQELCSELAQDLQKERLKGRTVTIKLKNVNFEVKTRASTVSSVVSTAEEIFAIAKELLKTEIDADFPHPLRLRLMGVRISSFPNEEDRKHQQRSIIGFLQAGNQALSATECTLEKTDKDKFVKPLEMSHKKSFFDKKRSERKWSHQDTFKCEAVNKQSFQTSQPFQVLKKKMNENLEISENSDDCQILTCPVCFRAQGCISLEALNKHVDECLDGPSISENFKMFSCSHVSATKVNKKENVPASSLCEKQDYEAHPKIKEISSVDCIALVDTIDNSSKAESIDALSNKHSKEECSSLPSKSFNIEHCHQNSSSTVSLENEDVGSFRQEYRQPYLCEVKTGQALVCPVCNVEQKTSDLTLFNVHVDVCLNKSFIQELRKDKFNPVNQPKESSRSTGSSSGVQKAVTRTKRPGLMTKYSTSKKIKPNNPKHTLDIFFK
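Enzyme at 10 nM met test compounds for 15 min at room temperature. Substrate addition (50 nM final) began the reaction, which was monitored by fluorescence at 0 and 10 min.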
Numbers stand for hits; i = inactive; ? = inconclusive; nt = no result shown; [ ] = dose if it differs, or a comment. Unless noted, calls follow the shape of the dose curve; as a rule, active = well fitted curve in the direction sought with a large enough effect; inconclusive = small, poorly fitted or top-dose-only effect, or another doubt; inactive = no such curve, though single readings can be large; an effect the other way counts as inactive or inconclusive.

SMILES	POLB inh	Pol eta inh	FEN1 inhibitor	PI5P4K alpha inh	POLI inh	Pol kappa inh
COc1ccc(C(=O)NCC(=O)OCC(=O)Nc2ncc(Cl)cc2Cl)cc1[N+](=O)[O-]	nt	50µM	i	i	i	i
O=C(O)c1ccc(NC(=O)c2ccccc2NC(=O)c2cccc(F)c2)cc1	i	i	i	i	i	i
O=c1[nH]c2cc(F)ccc2c2ccc(F)cc12	nt	20µM	i	i	?	i
CC1=NN(c2ccc(C)cc2C)C(=O)C1C(c1cccc(O)c1)C1C(=O)N(c2ccc(C)cc2C)N=C1C (stereo unspecified)	i	i	i	i	1.3µM	i
CN(C(=O)CSc1nc2ccccc2n1CC(=O)N(C)C1CCCCC1)c1ccccc1	i	i	i	nt	i	i
Nc1nc(SCC(=O)Nc2cc(Cl)c(Cl)cc2Cl)n[nH]1	nt	i	i	i	i	i
CC(=O)c1ccc(-c2cnc3c(NC=O)cc(-c4ccc(C(=O)NC5CC5)cc4)cn23)cc1	nt	nt	nt	-67.8	nt	nt
CCNC(=S)NNC(=O)c1cc(Br)cs1	i	i	i	i	i	i
NS(=O)(=O)c1ccc(N/N=C/c2ccc(C(=O)O)cc2)c([N+](=O)[O-])c1	i	i	i	i	i	i
COCCNc1nc(-c2ccccc2F)c2sc(-c3ccccc3)cc2n1	nt	nt	nt	i	nt	nt
Cc1ccc(C(=O)NCCN2CCC(n3c(=O)[nH]c4ccccc43)CC2)cc1C	nt	nt	nt	i	nt	nt
COCCn1c(SCC(=O)Nc2ccc(F)c(Cl)c2)nc2c(oc3ccccc32)c1=O	i	i	i	nt	i	i
COc1ccc2nnc(-c3ccccc3)n2n1	i	i	i	nt	89µM	i
COC(=O)c1ccccc1-c1ccc(/C=N/NC(=O)c2cc3ccccc3o2)o1	?	i	i	i	i	i
Cc1ccc(N2C(=O)c3ccccc3C2=O)cc1	i	i	i	i	i	i
O=c1[nH]c(/C=C/c2cccnc2)c([N+](=O)[O-])c(=O)[nH]1	i	?	i	-65	i	i
CC1CC(C)CN(C(=O)c2cccc(S(=O)(=O)Nc3cc(C(F)(F)F)ccc3Cl)c2)C1 (stereo unspecified)	56µM	i	i	i	i	i
Cc1cc(C)nc(S/C=C/C(=O)c2ccccc2F)n1	i	i	i	i	4.5µM	i
CC12CCC3c4ccc(O)c([N+](=O)[O-])c4CCC3C1CCC2=O (stereo unspecified)	nt	i	nt	-59	nt	nt
Cc1scc(C(=O)NCc2ccco2)c1-c1ccccc1	22µM	?	i	nt	?	i
CCOC(=O)Cc1csc(SC(C)C(=O)Nc2ccc(NC(C)=O)cc2)n1 (stereo unspecified)	89µM	i	i	i	i	i
CCOC(=O)c1c2c3c(cccc3[nH]c1=O)C(=O)c1ccccc1-2	i	?	i	i	i	i
Cc1nc(NC(=O)COC(=O)/C=C/c2ccco2)c(Cl)cc1Cl	nt	28µM	i	i	32µM	71µM
N=C1C(c2nc3ccccc3s2)=C(O)CN1NC(=O)c1ccco1	25µM	i	i	i	?	i
CCCCc1c(C)nc2c(-c3ccc(OC)cc3)c(C)[nH]n2c1=O	i	i	i	nt	i	i
SMILES	POLB inh	Pol eta inh	FEN1 inhibitor	PI5P4K alpha inh	POLI inh	Pol kappa inh
Oc1ccc(Cl)cc1N=Nc1ccccc1	i	i	i	i	i	i
Cc1c(CCC(=O)O)c(=O)oc2cc(OCc3ccccc3Br)ccc12	50µM	i	i	i	i	i
COc1cc(C(=O)NS(=O)(=O)c2ccccc2C)ccc1Cc1cn(C)c2ccc(NC(=O)OC3CCCC3)cc12	56µM	nt	nt	nt	nt	?
CCC1(c2ccccc2)NC(=O)N(CC(=O)N2CCN(S(=O)(=O)c3ccccc3)CC2)C1=O (stereo unspecified)	i	i	i	-64.9	i	i
OCC1(Cc2ccccc2F)CCCN(Cc2c(F)ccc(F)c2F)C1 (stereo unspecified)	i	i	i	i	i	i
CCOC(=O)c1cnc2c(C)c(Cl)ccc2c1Nc1ccc(N2CCOCC2)cc1	i	i	i	nt	i	i
O=C(Cn1sc2ccccc2c1=O)NC12CC3CC(CC(C3)C1)C2	i	i	i	-90.5	?	i
CC1CCCCC1NS(=O)(=O)c1ccc(S(=O)(=O)NCc2ccncc2)cc1 (stereo unspecified)	70.8µM	i	i	nt	?	i
COc1cc(OC)cc(C(=O)N[C@H](C(=O)OCC(=O)Nc2cccnc2Cl)C(C)C)c1	nt	i	i	i	i	i
Cc1ccc2c(c1)C1C=CCC1C(C(=O)O)N2 (stereo unspecified)	3.5µM	nt	nt	nt	nt	nt
COc1ccc(C(c2c(C)n(C)n(-c3ccccc3)c2=O)c2c(C)n(C)n(-c3ccccc3)c2=O)cc1OC	i	i	i	i	?	i
c1ccc(-c2nnc3sc(Cc4cccs4)nn23)cc1	45µM	i	i	nt	?	i
Cc1ccc2nc3sc(C(=O)Nc4c(C)[nH]c(=O)[nH]c4=O)c(N)c3cc2c1	50µM	?	?	i	i	i
CC(=O)N[C@@H](CCC(=O)O)C(=O)O	nt	nt	nt	nt	nt	i[19.4 µM]
O=S(=O)(c1ccc(NC(=S)N/N=C/c2ccc(O)c(O)c2)cc1)N1CCOCC1	i	i	i	i	20µM	?
O=C(CSC1=NC(=O)C(c2ccccc2)C(=O)N1)Nc1ccccc1[N+](=O)[O-] (stereo unspecified)	?	50µM	i	i	?	?
O=C(O)c1ccc(OCc2ccc(C(=O)O)o2)cc1	?	32µM	i	i	i	i
CCc1cccc(C)c1NC(=O)CN(C)S(=O)(=O)c1ccc(-c2ccc(=O)[nH]n2)s1	i	i	i	i	i	i
O=c1c([N+](=O)[O-])c(O)c2cccc3c2n1CCC3	35µM	50µM	?	i	i	?
OCC1OC(c2ccccc2)OC2COC(c3ccccc3)OC12 (stereo unspecified)	nt	i	i	i	i	i
CC(Oc1ccccc1)C(=O)Nc1nc(-c2ccncc2)cs1 (stereo unspecified)	nt	i	i	i	i	i
O=C(Nc1ccc(F)cc1Cl)C1CCN(c2ncnc3c2nc2n3CCCCC2)CC1	i	i	i	nt	i	i
COC(=O)c1c(Oc2ccc(Br)cc2)nnc(-c2ccccc2)c1-c1ccccc1	i	i	i	nt	i	i
COc1ccc(Nc2cc(C)c3cc(NC(=O)COc4cccc(C)c4)ccc3n2)cc1	i	i	i	nt	i	i
Cc1ccc(C2c3c(oc4ccccc4c3=O)C(=O)N2c2nnc(C)s2)cc1 (stereo unspecified)	?	i	i	nt	i	i
Cc1nc(-c2cccc(NC(=O)C(C)Oc3ccccc3)c2)cs1 (stereo unspecified)	i	28µM	i	i	?	i
